L3MBTL1 block – blocks human L3MBTL1; AID 485360; AlphaScreen L3MBTL1–H3K9me1 peptide binding; hit rate 0.66% among 230,000; Q9Y468; Potency, µM (series often up to 57.1 µM), inactives show at the highest dose activity, negative = inhibition, most hits filed as inhibitors; note: % is set by controls: 0 for no effect and ±100 for the full control effect; nearly all actives have a fitted effect of over 60% in size
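Read-out is AlphaScreen signal from streptavidin donor and nickel chelate acceptor beads (10 ug/mL final each) bridging L3MBTL1 (50 nM) and biotinylated K9-monomethylated H3(1-15) peptide (75 nM), after 30 min compound exposure at room temperature.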
G9a block – inhibitors of human histone lysine methyltransferase G9a; Q96KQ7; G9a H3K9 monomethylation, AlphaScreen, 2 h; Potency, µM (titrated, usually from 102 µM), for the others: top-dose activity, negative = inhibition, actives largely listed as inhibitors; hit rate 8.8% among 350,000; note: % is set by controls: 0 for no effect and ±100 for the full control effect; nearly all actives have a fitted effect of over 75% in size
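Quantitative HTS format: methyltransferase activity on a biotin-tagged H3K9 peptide is measured by AlphaScreen, using a rabbit anti-monomethyl-H3K9 antibody with streptavidin donor and anti-IgG acceptor beads. Final levels are 20 nM enzyme, 500 nM peptide, 20 uM SAM; 2 h RT.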
BAZ2B block – BAZ2B (human) inhibition; Q9UIF8; AlphaScreen BAZ2B-H3K14Ac peptide displacement; Potency, µM (series often up to 114 µM), for inactives: at the highest dose activity change, negative = inhibition, usual class: inhibitors; hit rate 4.4% among 360,000; AID 504333; note: % is set by controls: 0 for no effect and ±100 for the full control effect; nearly all actives have a fitted effect of over 60% in size
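Inhibition is scored as reduced AlphaScreen emission. The BAZ2B/b-H3(5-23)K14Ac complex (50 nM each) in PBS pH 7.4, 0.01% Tween-20 meets compound (up to 110 uM) for 30 min at RT before bead addition.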
JMJD2A Tudor – JMJD2A Tudor domain (human) inhibition; O75164; Potency, µM (series often up to 114 µM), inactives show at the top dose activity change, negative = inhibition, usual class: inhibitors; hit rate 4.4% among 390,000; AlphaScreen JMJD2A-Tudor / H3K4me3 peptide binding; note: % is set by controls: 0 for no effect and ±100 for the full control effect; nearly all actives have a fitted effect of over 50% in size
HP1b chromo inh – blocks HP1-beta chromodomain binding to methylated histone tails; AlphaScreen HP1-beta / biotin-H3K9me3 peptide binding; Potency, µM (doses to about 114 µM), inactives show at the top dose activity change, negative = inhibition, most hits filed as inhibitors; hit rate 0.56% among 390,000; AID 540317; note: nearly all actives have a fitted effect of over 70% in size
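HP1-beta protein (50 nM final) preincubated 30 min at room temperature with biotinylated H3(1-18)K9me3 peptide (50 nM) in PBS pH 7.4, 0.01% Tween-20, then compound added for 30 min. AlphaScreen streptavidin donor/nickel chelate acceptor beads (10 ug/mL final), 30 min dark, luminescence read.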
* hit, by the source's call; ? = inconclusive; . = not tested or not shown; ! = not confirmed by another sample; [ ] = another dose, or the depositor's remark. Compounds with a hit are over-represented: about 11% of the library has one in this group of screens. Calls come from the whole dose curve; as a rule, active = well fitted inhibition curve with a large enough effect; inconclusive = small, poorly fitted or top-dose-only effect; inactive = no such curve, though single readings can be large or run the other way. Potency is the fitted concentration of half-maximal effect.

SMILES	L3MBTL1 block	G9a block	BAZ2B block	JMJD2A Tudor	HP1b chromo inh
COc1ccc(C(=O)/C(=C\c2ccco2)N2C=CC=CC2=C(C#N)C#N)cc1	-4.2%	11.2%[2.33 µM]	-12.7%	-33.6%	8.1%
O=c1c(Cl)c(NCCCO)cnn1-c1nc2ccccc2[nH]1	-9.2%	5.6%[12.7 µM]	50.1µM*	-21.2%[11.4 µM]	-0.7%
CCn1c(SCC(=O)N/N=C/c2ccc(C)o2)nnc1-c1ccc(C)cc1	-0.1%	44.7µM*	-2.6%	?	33.0%
CCC1CSC(Nc2ccc(C(=O)/C=C/c3cccc(C)c3)cc2)=N1 (stereo not given)	-3.6%	2.82µM*	?	-29.9%	27.7%
CC(C)CCNC(=O)N1CCN(S(=O)(=O)c2ccc3c(ccn3C)c2)CC1	.	7.2%[59 µM]	-1.4%	-0.6%	25.6%[57 µM]
Cc1ccc(NC(=O)CCc2nnc3n(CC(C)C)c(=O)c4ccccc4n23)cc1C	.	-0.8%[59 µM]	1.0%	-14.2%	7.3%
NC(=O)c1ccsc1NC(=O)c1ccc2c(c1)CCCC2	-4.4%	8.8%	-4.8%	-14.2%	42.6%
c1ccc(CNc2nc3ccccc3n2CCN2CCOCC2)nc1	-4.9%	-26.4%[59 µM]	70.8µM*	25.1µM*	19.2%
CN(c1ccc(OC(=O)CN2C(=O)NC3(CCCC3)C2=O)cc1)S(=O)(=O)c1ccccc1	-7.8%	-44.1%	-4.3%	-26.2%	7.1%
Cc1ccc(S(=O)(=O)N2CN(Cc3ccco3)c3nc4ccccc4nc32)cc1	-3.5%	31.6µM*	-27.6%	?	10.3%
Cc1sc2ncn(CC(=O)N3CCN(c4ccccc4)CC3)c(=O)c2c1S(=O)(=O)N1CCC(C)CC1	.	-47.3%[59 µM]	-17.4%	-27.6%	5.1%
CC(C)CN1CCC2(CC1)CCN(S(=O)(=O)c1ccccc1)CC2	.	-22.2%[12.7 µM]	.	.	.
OCC(O)C(O)C(O)C(O)C1NCCS1 (stereo not given)	.	50.1µM*	21.2%	-10.5%	?
Cc1ccc(CSc2nc3nc(C)cc(C)n3n2)cc1	4.1%	.	5.1%	-9.1%	40.2%
CC(=O)c1ccc(NC(=O)CSc2nnc(Cc3cccn3C)n2-c2ccc(F)cc2)cc1	.	50.1µM*	50.1µM*	?	-8.1%
CC(/C=C/c1ccco1)=N/NC(=O)c1ccc(C)nc1	.	-20.3%	-15.7%	-23.5%	9.3%
C[C@@H]1NC(=O)c2cc([N+](=O)[O-])cc(I)c2OCC[C@@H](C(N)=O)NC(=O)[C@H](CCCCN)NC1=O	1.6%	44.7µM*	22.0%	-5.6%	33.8%
COCCn1c(C)cc2c(c1=O)C(c1ccccc1F)C(C#N)=C(N)O2 (stereo not given)	-3.3%	-0.7%[12.7 µM]	5.7%	-6.2%	28.1%
CCCCn1c(N)c(N(CC(C)C)C(=O)CC2OC(=O)c3ccccc32)c(=O)[nH]c1=O (stereo not given)	7.8%	-9.9%	-4.2%	-12.6%	7.8%
CCCn1c(SCC(=O)N2CCCC2)nc2c1c(=O)n(C)c(=O)n2C	-0.6%	25.2%	-5.7%	-1.5%	30.2%
O=C1C(=O)N(C2CCN(C(=O)c3cccc(Cl)c3)CC2)CCN1Cc1ccc(F)cc1	.	-5.0%[59 µM]	-0.9%	-1.9%	31.1%
CCC(c1nnnn1Cc1ccccc1)N1CCN(c2ccc(OC)cc2)CC1 (stereo not given)	-24.0%	12.6µM*	?	?	-3.9%
Cn1c2c(c(=O)n(C)c1=O)C(c1ccccc1Cl)C(C#N)=C(N)O2 (stereo not given)	.	25.1µM*	-22.7%	2.3%	61.2%
O=C(CCNS(=O)(=O)c1cccc2nsnc12)Nc1ccc(F)cc1	.	-5.2%[59 µM]	0.8%	6.5%	21.3%
Cc1ccc(S(=O)(=O)N/N=C\c2ccc([N+](=O)[O-])o2)cc1	0.1%	3.55µM*	-4.6%	-24.5%	4.5%
SMILES	L3MBTL1 block	G9a block	BAZ2B block	JMJD2A Tudor	HP1b chromo inh
COc1cccc(/C=C/C(=O)c2ccc3c(c2)OCO3)c1OC	3.3%	-2.4%[12.7 µM]	5.8%	-7.1%	40.8%
CCN(CC)C(=O)[C@H]1C[C@H](CC(=O)NCCN2CCOCC2)C(=O)N2CCc3c([nH]c4cc(-c5ccco5)ccc34)[C@]12C	-3.5%	.	.	-33.6%	-0.6%
O=C(CCN1C(=O)S/C(=C/c2ccccc2)C1=O)Nc1ccc(O)c(C(=O)O)c1	.	4.4%[0.0925 µM]	-15.3%	-7.6%	10.1%
Cc1ccc(S(=O)(=O)Nc2nc3ccccc3nc2NCc2ccco2)cc1	-2.2%	?	-8.0%	-20.2%	39.2%
Cc1onc(-c2ccccc2)c1-c1csc(N/N=C/c2ccccc2)n1	-11.9%	.	-24.1%	?	20.8%
Cc1noc(C)c1NC(=O)N(C)C[C@H]1Oc2ccc(NC(=O)Nc3ccc(C(F)(F)F)cc3)cc2C(=O)N([C@H](C)CO)C[C@@H]1C	5.2%	.	.	-6.3%	33.2%
COc1ccc(-c2nc(CSCC(=O)N3CCN(c4ccc(OC)cc4)CC3)c(C)o2)cc1	.	11.2µM*	35.5µM*	?	-19.1%
CN1CCN(S(=O)(=O)c2ccc(Nc3ccc(F)cc3)c([N+](=O)[O-])c2)CC1	-3.1%	56.2µM*	?	?	-26.3%
O=c1cc(CSc2ccc(Cl)cc2)[nH]c2[nH]n(-c3ccccc3)c(=O)c12	?	39.8µM*	35.5µM*	?	?
CCCCNC(=O)CCC(=O)NNc1nc2ccccc2c2nc(-c3ccccc3)nn12	7.5%	-2.0%[59 µM]	89.1µM*!	-11.8%	27.4%
CCn1c(CNC(=O)c2ccc(OC)cc2)nnc1SCC(=O)Nc1cccc(C)c1C	.	2.4%[59 µM]	-0.4%	-2.0%	43.9%
Cc1cccc(-c2nc(CSc3nncn4c3cc3oc(C)cc34)c(C)o2)c1	.	-4.1%[59 µM]	-29.0%	-18.7%	39.8%
CCc1ccc2nc(N(Cc3cccnc3)C(=O)Cc3ccccc3)sc2c1	.	-2.1%[59 µM]	-3.9%	-10.7%	8.1%
COc1cccc(NC(=O)CSCc2cc(=O)c3ccc(C)c(C)c3[nH]2)c1	.	8.2%[59 µM]	7.1%	1.3%	24.9%[57 µM]
CN1CCN(C(=O)CSc2nc(-c3cccs3)cc(-c3cccs3)c2C#N)CC1	10.9%	39.8µM*	3.3%	-13.5%	19.7%
CCc1nn(CC(=O)NCCCOC)c(=O)c2cc3occc3n12	.	7.9%[59 µM]	-1.8%	4.7%	5.9%
CCOC(=O)CSc1ccc(S(=O)(=O)N(CC)CC)cc1[N+](=O)[O-]	.	44.7µM*	-24.7%	-35.2%	6.4%
COc1cccc(NC(=O)COC(=O)/C=C/c2c(C)nn(-c3ccccc3)c2C)c1	-4.6%	?	8.3%	-3.8%	28.3%
O=C(O)CCc1ccc(-c2ccc(Br)cc2)n1-c1ccc(O)cc1	.	44.7µM*	39.8µM*	?	?
O=C(CCC(=O)CCN1CCCCC1)CCN1CCCCC1	.	12.6µM*	-2.6%	-12.2%	?
COCc1nnc(NS(=O)(=O)c2ccc(F)cc2)s1	4.4%	-119.6%	-7.5%	3.0%	39.2%
CCOc1ccc(NC(=O)Cn2c(CCC(=O)O)ccc2-c2ccc(Cl)cc2)cc1	.	-44.5%[59 µM]	?	-31.9%	-0.2%
CNCCCOc1ccc(C(C)(C)c2ccccc2)cc1	.	7.94µM*	79.4µM*	.	.
CC(NC(=O)c1cc2c(s1)CS(=O)(=O)C2)c1ccccc1 (stereo not given)	.	59.1%	-23.2%	12.1%	26.5%
